Screening results: PubChem, several laboratories
An excerpt weighted towards active compounds, which were near 12% of everything screened.
m-calpain inh: inhibitors of pig calpain II, primary screen, biochemical, fluorogenic peptide substrate, 1536-well; inhibition, % at 16 µM; 220,000 tested, 0.37% active; purified calpain II, 30 min;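 active means inhibition above about 50%, limit read from the data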
L major viab: Leishmania major promastigote growth inhibition, primary screen | Leishmania major promastigotes, resazurin fluorescence viability | inhibition, % at 10 µM | 200,000 tested, 9% active | AID 1063, 2008; in the data active means inhibition above about 50%;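 further: promastigotes grown with compound for 44 hours at 28 °C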
WT yeast gro inh: growth inhibition of WT strain, primary screen, mitochondrial fusion inhibitor project, WT and mutant strains, chemical genetic | inhibition, % at 10 µM | mitochondrial fusion phenotypic screen | 190,000 tested, 2.1% active; in the data active means inhibition above about 58%; tested in S. cerevisiae
ROMK primary: ROMK potassium channel modulators, primary screen, cell-based, thallium flux, MLSMR library; ATP-sensitive inward rectifier potassium channel 1 (Homo sapiens), P48048; Tet-inducible ROMK, thallium flux fluorescence; actives lie on both sides; B-score at 10 µM; 130,000 tested, 2% active; AID 1918, 2009;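 active means signal ratio slope over the read window, or its plate-corrected B-score, at least 3 SD from the plate mean, either direction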;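 further: B-score of the F/F0 ratio slope over 7 to 12 s after thallium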
Target sequence (P48048 whole entry, looked up): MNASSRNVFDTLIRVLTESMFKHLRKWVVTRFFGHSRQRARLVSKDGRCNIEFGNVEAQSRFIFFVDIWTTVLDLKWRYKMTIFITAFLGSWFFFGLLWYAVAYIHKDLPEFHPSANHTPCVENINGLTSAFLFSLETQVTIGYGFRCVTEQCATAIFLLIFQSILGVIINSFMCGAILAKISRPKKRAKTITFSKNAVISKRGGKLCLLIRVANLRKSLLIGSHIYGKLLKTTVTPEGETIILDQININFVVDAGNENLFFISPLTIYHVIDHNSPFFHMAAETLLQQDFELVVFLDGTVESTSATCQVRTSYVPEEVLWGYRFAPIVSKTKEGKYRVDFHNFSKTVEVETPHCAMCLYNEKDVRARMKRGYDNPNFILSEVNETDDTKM
KCC2 mod: KCC2 cotransporter modulators, thallium flux, primary screen, cell-based, HEK293 KCC2, FluoZin-2 fluorescence, MLSMR | Solute carrier family 12 member 5 (Homo sapiens), Q9H2X9 | KCC2 cells, thallium flux FluoZin-2 fluorescence | B-score of Tl+ flux slope (higher = more flux/activation; lower = inhibition) at 10 µM | 190,000 tested, 2.2% active;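 active means thallium flux slope and its plate-corrected score both differing from the plate sample mean at a set confidence after two filtering rounds, in either direction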;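 further: slope of fluorescence scaled to starting intensity during 10 to 20 s after thallium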
Hits are given with their value; . = inactive; / = not tested or not shown.

SMILES	m-calpain inh	L major viab	WT yeast gro inh	ROMK primary	KCC2 mod
O=C(CNC(=O)c1ccccc1O)N/N=C/c1cc(Br)ccc1OC(=O)/C=C/c1ccco1	.	68.2	.	.	.
CCC[N+](CC#Cc1ccccc1)(CCC)CC(=O)OCC	.	.	.	.	.
COCCN(CCOC)S(=O)(=O)c1ccc(C(=O)Nc2nc(-c3ccncc3)cs2)cc1	.	85.3	.	/	.
Cc1ccnc(NC(c2cccnc2)c2ccc3cccnc3c2O)c1 (stereo not drawn)	.	97.6	.	.	.
O=C(OCc1ccccc1)C1=NNC2C(=O)N(c3ccc(Br)cc3)C(=O)C12 (stereo not drawn)	.	/	/	.	.
O=Cc1ccccc1Oc1ccccc1	.	.	.	/	/
CCN(CC)CCCn1c(C)cc2c(c1=O)C(c1cc(OC)c(OC)cc1OC)C(C#N)=C(N)O2 (stereo not drawn)	.	.	.	/	.
Clc1cccc(-c2cc3nc4c(c(N5CCNCC5)n3n2)CCCC4)c1	.	100.5	.	/	.
Cc1ccc(OCC(O)CNCc2ccccc2)cc1C (stereo not drawn)	.	/	/	/	.
O=C(CS)Nc1ccc2ccccc2c1	.	/	/	/	.
O=C(Nc1nc2ccccc2n1Cc1ccccc1)c1ccco1	.	73	.	/	/
Cc1cc(C(=O)COc2cccnc2[N+](=O)[O-])c(C)n1-c1ccccc1	.	50.6	.	.	.
CCSC1=N/C(=C\C=C2/Oc3ccccc3N2CC)C(=O)S1	.	/	/	/	.
Cc1cc(C)c(C(=O)CSc2n[nH]c(-c3ccncc3)n2)c(C)c1	.	97.4	.	/	.
O=C(NC1=C(Nc2ccc(F)cc2)C(=O)c2ccccc2C1=O)c1ccc(Cl)cc1	.	96	67	.	.
Cc1ccc(CC(NC(=O)c2ccccc2)C(=O)NC(Cc2ccccc2)C(=O)O)cc1 (stereo not drawn)	.	.	.	.	.
CC(C)(C)NS(=O)(=O)c1ccc2nc(NC(=O)Cc3cccs3)sc2c1	.	95	.	.	.
CNc1ccccc1C(C)(C)c1cc(-c2cccc(OC)c2)no1	.	.	62.8	.	.
CCc1ccc(C2c3[nH]c4ccccc4c3CCN2C(=O)c2cc(C)nn2C)cc1 (stereo not drawn)	.	60	.	.	.
CC1CCN(C(=O)c2ccc(CSc3nc4ccncc4n3Cc3ccc(F)cc3)cc2)CC1	.	.	.	.	.
CCN(CC(O)CON=C1c2ccccc2-c2ccccc21)S(=O)(=O)c1ccc(C)cc1 (stereo not drawn)	.	100.0	.	/	.
CCc1nc2ccc(F)cc2c(C(=O)NC2CCCCC2C)c1C (stereo not drawn)	.	.	.	/	.
CC(=O)N1CCc2c(sc(NC(=O)c3ccc4c(c3)OCCO4)c2C#N)C1	.	53.6	.	/	.
COc1ccc(NC2=CC(=O)CC(c3ccccc3)C2)c(OC)c1 (stereo not drawn)	.	.	.	.	.
CCN1CCN(C(=O)CCc2nc3ccccc3n2-c2ccccc2)CC1	.	57.5	.	.	.
SMILES	m-calpain inh	L major viab	WT yeast gro inh	ROMK primary	KCC2 mod
COc1ccc(CNC(=O)CN(CCC(C)C)S(=O)(=O)c2ccc3c(c2)OCCO3)cc1	.	80	.	.	.
Cc1cnc(NC(=O)CSc2nnc(-c3cccs3)n2C)s1	.	.	.	.	.
Cc1nc(C(=O)NC2CCOCC2)sc1C1(C)CC(c2cccc([N+](=O)[O-])c2)=NO1 (stereo not drawn)	.	/	/	/	.
O=C(CCCN1C(=O)/C(=C/c2ccccc2Cl)SC1=S)NNC(=O)c1ccccc1Cl	.	67	.	.	.
O/N=C/c1cc(Br)ccc1OCc1ccccc1F	/	100	/	/	/
Cc1nn(Cc2ccccc2Cl)c2sc(C(=O)NCCCn3ccnc3)cc12	.	.	.	/	.
Cc1ccc(N2CCN(c3ccc(C)cc3)C2c2cccnc2)cc1	.	86	.	.	.
COc1c(F)c(F)c(C(=O)Nc2ccc(N3CCN(Cc4ccccc4)CC3)cc2)c(F)c1F	.	51.7	.	.	.
CC1CCN(C(=O)c2ccc3c(c2NCCO)C(=O)c2ccccc2C3=O)CC1	.	.	71	.	/
CC(C)(C)NC(=O)NC(=O)CN1CCN(c2ccc(O)cc2)CC1	74	.	.	.	.
O=c1c(C(c2nnnn2C2CCCCC2)N2CCCCC2)coc2ccc(Cl)cc12 (stereo not drawn)	.	62	.	.	.
S=C(Nc1ccc2nsnc2c1)NC1CCCCC1	.	82	.	/	.
